LmPK inhibitor = qHTS Assay for Inhibitors of Leishmania Mexicana Pyruvate Kinase (LmPK) | Potency, µM (titrated, usually from 57.5 µM), without a hit: at the top dose activity change, negative = inhibition, actives largely listed as inhibitors | Q27686 | purified LmPK, Kinase-Glo ATP luminescence, 1 h | 290,000 compounds, 0.37% hits; also: potency is read from the fitted curve at half-maximal effect; % is scaled to controls: 0 for no effect and ±100 for the full control effect
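Screened at intermediate enzyme activity to detect both inhibitors and activators: LmPK at 0.1 nM, with a 0.5 nM enzyme column as activation reference. PEP 0.5 mM, ADP 0.1 mM; ATP detected by luminescence after 1 h.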
CHX counter = Cycloheximide Counterscreen for Small Molecule Inhibitors of Shiga Toxin | cell reporter, cycloheximide protein synthesis inhibition counterscreen | max response, % | 300,000 compounds, 12% hits | AID 2314, 2010; in the data active = max response mostly above about 13%, no sharp cut-off; inactive = mostly below about 14%; also: read at 38.3 µM for the half of the compounds with a filed dose; 0% is about no effect
FBPA Giardia inh = qHTS Assay for Inhibitors of Fructose-1,6-bisphosphate Aldolase from Giardia Lamblia; A8B2U2; purified Giardia FBPA; Potency, µM (highest dose often 59.6 µM), for the others: top-dose activity, negative = inhibition, actives largely listed as inhibitors; 290,000 compounds, 0.71% hits; AID 2451, 2010; also: potency is read from the fitted curve at half-maximal effect; % is scaled to controls: 0 for no effect and ±100 for the full control effect; nearly all actives have a fitted effect of over 55% in size
Target sequence (A8B2U2 whole entry, looked up): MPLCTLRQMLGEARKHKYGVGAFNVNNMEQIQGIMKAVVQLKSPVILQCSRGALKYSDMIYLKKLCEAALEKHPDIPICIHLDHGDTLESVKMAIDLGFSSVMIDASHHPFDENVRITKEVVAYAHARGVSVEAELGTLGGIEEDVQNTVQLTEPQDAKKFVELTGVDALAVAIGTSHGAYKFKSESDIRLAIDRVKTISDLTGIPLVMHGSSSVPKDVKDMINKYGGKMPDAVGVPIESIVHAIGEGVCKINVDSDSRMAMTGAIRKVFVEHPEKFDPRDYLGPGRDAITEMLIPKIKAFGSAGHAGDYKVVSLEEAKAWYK
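Giardia FBPA (40 nM reagent) was preincubated 10 min at RT with compound (up to 57.5 uM final), then substrate plus GAPDH/TPI/NAD/arsenate coupling system with diaphorase/resazurin was added; resorufin fluorescence (525/598 nm) was read after 20 min.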
Shiga inhibitor = A qHTS for Small Molecule Inhibitors of Shiga Toxin. Vero cells, Shiga toxin protein synthesis inhibition reporter. inhibition, % at 38.7 µM. 290,000 compounds, 9.2% hits; in the data active = inhibition mostly above about 28%, no sharp cut-off; inactive = mostly below about 43%; also: 0% is about no effect
TbPYK inhibitor = qHTS of Trypanosoma Brucei Inhibitors. pyruvate kinase (Trypanosoma brucei), Q57TT1. Potency, µM (doses to about 76.8 µM), for the others: at the highest dose activity, negative = inhibition, most hits filed as inhibitors. AID 624173, 2012. TbPYK enzyme, Kinase-Glo Plus ATP luminescence, 45 min. 410,000 compounds, 0.12% hits; also: potency is read from the fitted curve at half-maximal effect; % is scaled to controls: 0 for no effect and ±100 for the full control effect; nearly all actives have a fitted effect of over 50% in size
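T. brucei PYK with substrate was exposed to pin-transferred compounds across a concentration series, then started with 130 uM ADP (final). After 45 min at room temperature, Kinase-Glo Plus luminescence was read, normalized and curve-fitted.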
Sm TGR block = qHTS Assay for the Inhibitors of Schistosoma Mansoni Peroxiredoxins | Schistosoma mansoni thioredoxin glutathione reductase (TGR), Q962Y6 | purified TGR, DTNB reduction, TNB absorbance 405 nm | Potency, µM (series often up to 114 µM), for inactives: top-dose activity change, negative = inhibition, actives largely listed as inhibitors | 360,000 compounds, 3% hits | AID 485364, 2010; also: potency is read from the fitted curve at half-maximal effect; % is scaled to controls: 0 for no effect and ±100 for the full control effect; nearly all actives have a fitted effect of over 60% in size
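Kinetic colorimetric format: TGR-catalysed, NADPH-driven DTNB reduction monitored via TNB absorbance. Enzyme dispensed at 20 nM; compound exposure 15 min at room temperature before reaction start.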
* marks the source's active call; other numbers are inactive results; ? = inconclusive; nt = no result given; [ ] = dose if it differs, or a comment. Shown is part of a subset that was picked to be rich in hits. Unless noted, calls follow the shape of the dose curve; as a rule, active = well fitted curve in the direction sought with a large enough effect; inconclusive = small, poorly fitted or top-dose-only effect, or another doubt; inactive = no such curve, though single readings can be large; an effect the other way counts as inactive or inconclusive.

SMILES	LmPK inhibitor	CHX counter	FBPA Giardia inh	Shiga inhibitor	TbPYK inhibitor	Sm TGR block
Cc1cc(C)c(NC(=O)CN(C)C(=O)CCC(=O)c2ccc(C)s2)c(C)c1	nt	nt	nt	nt	7%	-33%
NC(=O)CSCc1cccc(Br)c1	8%	5	-4%	6	3%	2%
Cc1[nH][nH]c(=O)c1C(c1c(C)[nH][nH]c1=O)c1cn(C)c2ccccc12	-3%	6	2.8µM*	10	-6%	-6%
CN1CCN/C1=C(/C(Cl)=C(Cl)Cl)[N+](=O)[O-]	0%	-1	?	2	2%	1.1µM*
CCOc1ccccc1/C=N/Nc1ccnc(=O)[nH]1	-2%	24*	-10%	28	9%	1%
CC(C)(C)C1c2[nH]c3ccccc3c2CCN1CCCn1cccn1 (stereo unspecified)	2%	-4	-4%	-4	0%	40µM*
Cn1c2c(c(=O)n(C)c1=O)C(C(F)(F)F)(C(F)(F)F)N=C(c1ccc(Cl)cc1)N2	0%	6	4%	-14	-3%	-6%
O=C(NNC(=O)c1ccccc1Cl)c1cccnc1	-1%	10	1%	-7	-1%	1%
O=C(Nc1ccccc1N1CCOCC1)c1ccc(F)c(S(=O)(=O)N2CCOCC2)c1	nt	nt	nt	nt	-4%	-7%
O=C(Nc1ccccc1[N+](=O)[O-])c1cc(S(=O)(=O)N2CCOCC2)cs1	-1%	19*	nt	38	-6%	-21%
O=C(O)CCNc1ccc(Cl)cc1	5%	-2	1%	-6	1%	-4%
c1ccc(CSc2nnc(-c3c[nH]c4ccccc34)o2)cc1	11%	48*	-8%	169*	2%	0%
COc1ccc(-n2nc([N+](=O)[O-])c(=NCCc3ccc(OC)c(OC)c3)n2O)cc1	-2%	1	-9%	-13	2%	35µM*
CC(=O)OCCNc1cc(N2CCN(C)CC2)c2noc3c2c1C(=O)c1ccccc1-3	-23%	0	?	-2	?	-23%
COc1ccc(-c2nc3cnc(N4CCOCC4)nc3n(CCC#N)c2=O)cc1	nt	nt	7%	nt	-7%	nt
C=CCn1c(C)cc(C(=O)CSc2ccc(NC(C)=O)cc2)c1C	0%	43*	5%	114*	2%	7%
Cn1cc(C(=O)CCl)c2ccccc21	-7%	2	-8%	3	-7%	3.5µM*
COc1ccccc1N1CCN(CCC(=O)Nc2cccc(Cl)c2)CC1	1%	-3	-2%	-6	1%	-8%
Cc1c(NC(=O)CSc2nnc(-c3ccncc3)n2C)c(=O)n(-c2ccccc2)n1C	nt	nt	nt	nt	0%	nt
Clc1ccc(-n2nnc(-c3nccs3)n2)cc1Cl	-3%	29*	-9%	74*	?	-4%
COCCn1c(C)cc(C(=O)COC(=O)c2ccc3ncsc3c2)c1C	-1%	24*	7%	110*	?	-14%
Cc1ccc(S(=O)(=O)NCc2nc(-c3ccccc3)no2)cc1	-1%	-1	nt	-4	-7%	-34%
O=C1OC(c2ccccc2)/C(=C(/O)c2ccccc2)C1=O (stereo unspecified)	9%	39*	6%	101*	-4%	-16%
CN(C)c1ccc(-c2ccnc3c2CC(C)(C(=O)Nc2cccc(Oc4ccccc4)c2)O3)cc1 (stereo unspecified)	nt	nt	nt	nt	-1%	nt
CC(C)(C)c1ccccc1N=Cc1ccc2ccccc2n1	-2%	-1	0%	-6	-16%	14%
SMILES	LmPK inhibitor	CHX counter	FBPA Giardia inh	Shiga inhibitor	TbPYK inhibitor	Sm TGR block
CC1CCC(NC(=O)c2ccc3c(c2)N(Cc2cccc(Cl)c2)C(=O)c2ccccc2S3(=O)=O)CC1 (stereo unspecified)	nt	nt	nt	nt	-4%	22%
Cc1cccc(C)c1NC(=S)NCCc1ccc(O)c(O)c1	4%	6	?	-2	-3%	7.9µM*
COc1cc(SC)ccc1C(=O)OCC(=O)NC1CCCCC1	17%	60*	4%	35	-1%	7%
Cc1ccc(C)c(N2CCN(CCCNC(=O)c3nnc(Cc4ccc(F)cc4Cl)o3)CC2)c1	nt	nt	nt	nt	-8%	-1%
Cc1cccc(NC(=O)C2Cc3ccccc3O/C2=N\O)c1 (stereo unspecified)	4%	27*	2%	63*	-10%	6%
O=c1c2ccccc2nc(/C=C/c2ccc([N+](=O)[O-])o2)n1-c1ccc(O)cc1	0%	15	-2%	21	-2%	?
C=CC[C@@H]1C=C[C@@H](O/N=C\c2ccc(C(=O)N3[C@H](c4ccc(C)cc4)[C@@H](C)CC[C@H]3C(=O)OC)cc2)[C@@H](CO)O1	nt	nt	1%[12.9 µM]	nt	nt	nt
Cc1cc(C)cc(NC(=O)Cn2c(=O)n(-c3cc(C)cc(C)c3)c(=O)c3oc4ccccc4c32)c1	nt	nt	nt	nt	1%	-1%
Cc1ccc(OCc2cc(C(=O)N(C)Cc3nccn3C)no2)cc1C	0%	22	0%	20	-12%	-7%
N=C1c2c(cc(=O)n3c2[nH]c2ccccc23)CN1CCN1CCOCC1	-1%[11.5 µM]	9	-23%	18	-8%	-1%
Cc1cc(C(=O)Nc2nc3ccc(S(C)(=O)=O)cc3s2)c(C)o1	-27%	16*	6%	30*	-22%	-7%
CNc1oc(/C=C/c2ccccc2)nc1C#N	0%	78*	0%	122*	-7%	-12%
CN(CC(=O)NCc1ccccc1Cl)S(=O)(=O)c1cccs1	0%	15*	6%	30	-3%	0%
COCCn1c(C)cc(C(=O)COC(=O)c2ccc(NC(=O)CC#N)cc2)c1C	-8%	40*	-3%	73*	-7%	-4%
CNC[C@H]1Oc2c(NS(=O)(=O)c3ccccc3)cccc2C(=O)N([C@H](C)CO)C[C@@H]1C	nt	nt	nt	nt	-1%	nt
CC1CCCCN1S(=O)(=O)c1ccc(C(=O)Nc2nnc(-c3ccccc3Cl)o2)cc1 (stereo unspecified)	-1%	-2	?	-7	10%	4%
Cc1oc(-c2ccccc2)nc1CS(=O)CC(=O)NC1CCCCCC1 (stereo unspecified)	-7%	6	nt	3	0%	7.1µM*
O=C(NC(=S)Nc1cccc(Cl)c1Cl)C1CC1	5%	14	-9%	14	1%	?
O=C(CCc1nc2ccccc2s1)c1ccccc1	1%	37*	-13%	4	-10%	-8%
CCOC(=O)C1(CC2CC2)CCN(C(=O)c2cccnc2C)CC1	5%	17*	-4%	24	9%	32%
CCC(C)(C)NC(=O)CN(C(=O)C(=O)Nc1ccc2c(c1)OCCO2)C1CC1	-11%	12*	9%	14	3%	2%
Cc1ccc(S(=O)(=O)Nc2cc(Cl)c(O)cc2C)cc1	8%	-4	-3%	-23	2%	50µM*
Cc1ccc(CCC(=O)Nc2ccc(S(N)(=O)=O)cc2)o1	-7%	2	-19%	-3	-26%	14µM*
CN(C)c1ccc(C=C(C#N)C#N)cc1	-1%	0	0%	-7	-7%	-10%
CCOC(=O)N1CCN(C(=O)c2ccccc2NC(=O)c2ccc(F)cc2)CC1	0%	-1	6%	5	-17%	-1%

Assay outcomes from PubChem.
